For one assay, the target named is LUC7L2. The experiment in a line: pooled miR-30 sensor sort-seq; sequence = guide strand. The settings on record: shRNA.
Consider TTAACTCATGAACACGTTCTGC, for which the sensor-assay potency score (higher = more potent) was -0.686. On the same count and under the same terms, the figure for TTGAGAAGGTGACTCTTGCATA is -0.354; for TTTGGATCGAGTTCTCCTCTTG it is -0.398; for TAATCTCTTCTTGAGTTTCTGC it is -0.17.

For the sequence TTTGCTGCTACTTCAGCACTAA, the sensor-assay potency score (higher = more potent) was -0.0299. TGTCTCTGTCACATGATGCTAA: the sensor-assay potency score (higher = more potent) is -0.366. TAGAACATCCTGAACATAGCAA came in with a sensor-assay potency score (higher = more potent) of 0.289. For the sequence TTGGATCGTTCTCTGCTCCTAT, the sensor-assay potency score (higher = more potent) came out at 0.469. For the sequence TTGCATACTCTGTCATCACTGA, the sensor-assay potency score (higher = more potent) was determined as 0.248. The same measure, in the same setting: the result for TACTTCATCCATTACTTTCTGG reads -0.257; that for TCTCTTGAACTCCTGTCTCTGT, -0.457.

In another assay the target is LY6K. Described as above. The settings on record: shRNA.
For the sequence TTGAACACTGATGAGTTGATAG, the sensor-assay potency score (higher = more potent) is -0.979.

Consider TCTCCATCGCTGCACAACCAGC, for which the sensor-assay potency score (higher = more potent) was -1.92.

With TCTTTGAACACTGATGAGTTGA, the sensor-assay potency score (higher = more potent) was -0.353. Sequence TTTCTCTCTCACAAACATGACA yielded a sensor-assay potency score (higher = more potent) of -1.23. Same read-out and setting: the figure for TAATGCAACAGGTGACAACGGT is -0.099; for AATTTTACAACACTTGAGGTAA it is -0.3; for TATTCTTTGAACACTGATGAGT it is -0.623. Take TAGCGAATTTTACAACACTTGA: the sensor-assay potency score (higher = more potent) was -0.625.

For TCTATTGTCACCCTCGTCCGTT, the sensor-assay potency score (higher = more potent) is -0.102. Same read-out and setting: the result for TTGGCGTCTGTCCACACCCGCG reads -1.54; that for TCTCTCACAAACATGACACCAC, 0.0962.

For AAACATGACACCACACTCTATT, the sensor-assay potency score (higher = more potent) is -0.883.

These data come from the OligoGym collection.
Also: reference of the scale not given here.
